About 500 (1.3%) of roughly 39,000 compounds were called active. This excerpt belongs to a sample that is enriched for actives.

The subject of the test is S. aureus RN4220. The experiment in a line: growth inhibition call (relative growth <= 0.2). The settings on record: 50 µM.
Turning to `C[C@@H]1CN([C@H](C)CO)C(=O)c2cccc(NC(=O)NC3CCCCC3)c2O[C@H]1CN(C)C(=O)Nc1cccc2ccccc12`, the growth inhibition call is “inactive”.
In the case of `COC(=O)c1ccc2c(c1)no[n+]2[O-]` it was “inactive”.
On to `C[C@H](CO)N1C[C@H](C)[C@@H](CN(C)C(=O)Nc2ccc(C(F)(F)F)cc2)OCc2cnnn2CCCC1=O`, for which the growth inhibition call was “inactive”.
As to `CN1C(=O)c2cc(NC(=O)Nc3ccccc3F)ccc2OC[C@@H]2O[C@@H](CC(=O)NCc3ccc(-c4ccccc4)cc3)CC[C@H]21`, the growth inhibition call is “inactive”.
Turning to `COCC(=O)N1C[C@H](C)[C@H](OC)CN(C)C(=O)c2ccc(NC(=O)c3cc(C)on3)cc2OC[C@H]1C`, the growth inhibition call is “inactive”.
The same measure for `COCCOC(=O)N1C(=O)[C@@]2(c3cc(C#Cc4ccc(OC)cc4)ccc31)[C@H](c1ccc(O)cc1)N1[C@H](c3ccccc3)[C@H](c3ccccc3)OC(=O)[C@H]1[C@@H]2C(N)=O`: “inactive”.
The same measure for `C[C@@H]1CN([C@H](C)CO)C(=O)c2cc(NC(=O)Nc3ccc(C(F)(F)F)cc3)ccc2O[C@@H]1CN(C)Cc1ccccc1`: “inactive”.
The same measure for `Cc1cc(C(=O)O)n[nH]1`: “inactive”; for `CC(C)C[C@@H](N)C(=O)N[C@H]1C(=O)N[C@@H](CC(N)=O)C(=O)N[C@H]2C(=O)N[C@H]3C(=O)N[C@H](C(=O)N[C@H](C(=O)O)c4cc(O)cc(O)c4-c4cc3ccc4O)[C@H](O)c3ccc(c(Cl)c3)Oc3cc2cc(c3O[C@@H]2O[C@H](CO)[C@@H](O)[C@H](O)[C@H]2O[C@H]2C[C@](C)(N)[C@H](O)[C@H](C)O2)Oc2ccc(cc2Cl)[C@H]1O`: “active”; for `COc1ccc(NC(=O)Nc2ccc3c(c2)C(=O)N([C@H](C)CO)C[C@H](C)[C@@H](CN(C)C(=O)c2ccccc2)OCCCC[C@H](C)O3)cc1`: “inactive”.
For the compound `CC1(C)SC2C(NC(=O)C(C(=O)[O-])c3ccsc3)C(=O)N2C1C(=O)[O-].[Na+].[Na+]` (stereo not drawn), the growth inhibition call was “inactive”.
As to `O=C(O)CC[C@H]1CCCCN1`, the growth inhibition call is “inactive”.
In the case of `C[C@H]1CN([C@@H](C)CO)C(=O)c2cc(NC(=O)C3CC3)ccc2O[C@H]1CN(C)C(=O)Nc1ccc2c(c1)OCO2` it was “inactive”; in that of `C[C@@H]1[C@@H](c2ccccc2)OC(=O)[C@@H]2[C@H]3C(=O)N([C@@H](C)CO)[C@@H]4C(=O)N(Cc5ccccc5)CC=C[C@]34O[C@@H]2/C=C/CCC(=O)N1C`, “inactive”.
In the case of `C[C@H](CO)N1C[C@H](C)[C@H](CN(C)C)Oc2ccc(NS(C)(=O)=O)cc2CC1=O` it was “inactive”.
Regarding `NCc1cc2ccccc2s1`, the growth inhibition call was “inactive”.
In the case of `C[C@@H]1CN([C@@H](C)CO)C(=O)c2cc(NC(=O)Cc3ccccc3)ccc2O[C@@H](C)CCCCO[C@H]1CN(C)Cc1ccc2c(c1)OCO2` it was “inactive”.
The same measure for `CC(C)NC(=O)N(C)C[C@H]1Oc2ccc(NS(=O)(=O)c3ccc(F)cc3)cc2CC(=O)N([C@H](C)CO)C[C@H]1C`: “inactive”.
The same measure for `NC(=O)c1cc[n+](CC2=C(C(=O)[O-])N3C(=O)C(NC(=O)Cc4cccs4)C3SC2)cc1` (stereo not drawn): “active”; for `COc1ccc(CN(C)C[C@@H]2OCCCC[C@H](C)Oc3ccc(NC(=O)CCC(F)(F)F)cc3C(=O)N([C@H](C)CO)C[C@H]2C)cc1`: “inactive”; for `CN1CCN(CC(=O)N2c3ccccc3C(=O)Nc3cccnc32)CC1.Cl.Cl`: “inactive”.
As for `O=C([C@H]1[C@H](CO)[C@H]2Cn3c(cccc3=O)[C@@H]1N2CC1CCCC1)N1CCOCC1`, the growth inhibition call is “inactive”.
The same measure for `NC[C@H]1O[C@H](O[C@H]2[C@H](O)[C@@H](O[C@H]3O[C@H](CO)[C@@H](O)[C@H](N)[C@H]3O)[C@H](N)C[C@@H]2N)[C@H](N)C[C@@H]1O`: “active”.
The same measure for `CC(=O)N(C)C[C@H]1Oc2ncc(C#C[C@@H](C)O)cc2C(=O)N([C@@H](C)CO)C[C@@H]1C`: “inactive”; for `C[C@H]1CN([C@@H](C)CO)S(=O)(=O)c2ccc(C#Cc3ccc(F)cc3)cc2O[C@@H]1CN(C)C(=O)CN(C)C`: “inactive”.
Consider `C[C@@H]1CN([C@H](C)CO)C(=O)c2cccc(NC(=O)c3ccc(-c4nccs4)cc3)c2O[C@@H]1CN(C)C(=O)Nc1ccc2c(c1)OCO2`, for which the growth inhibition call was “inactive”.
In the case of `CN1CCC(=C2c3ccccc3Sc3ccccc32)CC1.O=C(O)C=CC(=O)O` it was “inactive”.
In the case of `O=C(Nc1ccc(Cl)cc1C(=O)c1ccc(Cl)cc1)c1cc(Br)ccc1NS(=O)(=O)c1ccc(Cl)cc1`, the growth inhibition call was “inactive”.
The same measure for `C[C@@H]1CCCCO[C@@H](CN(C)C(=O)NC2CCCCC2)[C@H](C)CN([C@H](C)CO)C(=O)c2cc(NS(=O)(=O)c3cccs3)ccc2O1`: “inactive”; for `O=C1C=CC(=O)N1`: “active”; for `C[C@@H]1CN([C@@H](C)CO)C(=O)c2cc(NS(C)(=O)=O)ccc2O[C@@H]1CN(C)C(=O)NC1CCCCC1`: “inactive”.
On to `O=C1O[C@H](c2ccccc2)[C@H](c2ccccc2)N2[C@H]1[C@@H](C(=O)N1CCN(c3ncccn3)CC1)[C@]1(C(=O)Nc3ccc(C#CC4=CCCCC4)cc31)[C@H]2c1ccc(O)cc1`, for which the growth inhibition call was “inactive”.
In the case of `C[C@@H]1CN([C@@H](C)CO)C(=O)c2cccc(NC(=O)C3CCCCC3)c2O[C@H]1CN(C)C(=O)Nc1ccc(C(F)(F)F)cc1` it was “inactive”.
The same measure for `C=CCOC(=O)[C@@H]1[C@H]2C(=O)O[C@H](c3ccccc3)[C@H](c3ccccc3)N2[C@H](c2ccc(OCCOC(=O)[C@@H]3C[C@@H]4C(=O)N[C@@H](Cc5ccccc5)C(=O)N4[C@@H]3c3ccc(O)cc3)cc2)[C@@]12C(=O)Nc1ccccc12`: “inactive”; for `CC1(C)S[C@H]2[C@@H](NC(=O)[C@@H](NC(=O)N3CCN(S(C)(=O)=O)C3=O)c3ccccc3)C(=O)N2[C@@H]1C(=O)O`: “active”; for `CNC(=O)Cn1cc(Br)cn1`: “inactive”.
`C[C@@H](NS(=O)(=O)c1cccc(F)c1)C(=O)O`: the growth inhibition call was “inactive”.
Turning to `O=C(C[C@H]1CC[C@H]2[C@@H](COC[C@H](O)CN2C(=O)Nc2cccc(Cl)c2)O1)NCCCN1CCOCC1`, the growth inhibition call is “inactive”.
As to `COc1ccc(C#Cc2ccc3c(c2)O[C@H](CN(C)C(=O)c2ccccn2)[C@H](C)CN([C@@H](C)CO)S3(=O)=O)cc1`, the growth inhibition call is “inactive”.
For `COCC(=O)N1CC[C@]2(CC1)CN([C@H](CO)c1c2c2ccc(cc2n1C)OC)C(=O)Cc1ccccc1`, the growth inhibition call is “inactive”.
The same measure for `Cc1noc(C)c1NC(=O)N(C)C[C@H]1OCCCC[C@@H](C)Oc2ccc(NS(=O)(=O)c3ccc(F)cc3)cc2C(=O)N([C@H](C)CO)C[C@@H]1C`: “inactive”; for `C[C@H](CO)N1C[C@H](C)[C@@H](CN(C)Cc2ccc3c(c2)OCO3)Oc2ccc(NC(=O)Nc3ccc(C(F)(F)F)cc3)cc2C1=O`: “inactive”; for `C[C@@H]1CN([C@H](C)CO)C(=O)c2cccc(NC(=O)C3CCCCC3)c2O[C@H]1CN(C)C(=O)Nc1ccc(C(F)(F)F)cc1`: “inactive”.
The same measure for `CC[C@@H](C)SSc1ncc[nH]1`: “active”; for `C[C@@H]1CN([C@@H](C)CO)C(=O)CCCn2nncc2CO[C@@H]1CN(C)C(=O)Nc1cccc(C(F)(F)F)c1`: “inactive”.
In the case of `Cc1cc(=O)[n+]2cccc(O)c2[nH]1` it was “active”; in that of `Cc1ccc(S(=O)(=O)O)cc1.NC1CCN(c2nc3c(cc2F)c(=O)c(C(=O)O)cn3-c2ccc(F)cc2F)C1.O` (stereo not drawn), “inactive”.
In the case of `Cc1ccc(OC(=O)N(C)C[C@H]2OCc3ccccc3-c3ccccc3C(=O)N([C@@H](C)CO)C[C@@H]2C)cc1`, the growth inhibition call is “inactive”.
For the compound `CSc1cccc2sc(Nc3ccc(Cl)cc3)nc12`, the growth inhibition call was “active”.
In the case of `Cc1cc(C)n([C@@H](CC(=O)O)C(=O)O)n1` it was “inactive”; in that of `CCCCCCCCCCCCCCCC(=O)OCC(NC(=O)C(Cl)Cl)C(O)c1ccc([N+](=O)[O-])cc1` (stereo not drawn), “inactive”; in that of `COc1ccc2c(c1)n(CCN)c(=O)n2C(=O)[C@@H]1C[C@H](C)CC[C@H]1C(C)C`, “active”.
In the case of `O=C(C[C@@H]1CC[C@@H]2[C@H](COC[C@@H](O)CN2C(=O)Nc2cc(Cl)cc(Cl)c2)O1)N1CCOCC1` it was “active”; in that of `NCc1cn(-c2ccccc2)nc1C12CC3CC(CC(C3)C1)C2`, “active”; in that of `O=C(O)c1cn(C2CC2)c2cc(N3CCNCC3)c(F)cc2c1=O`, “inactive”.
The same measure for `Cn1c(-c2ccccc2)c[nH]c1=S`: “inactive”.
Consider `CN[C@H]1[C@@H](O[C@H]2[C@@H](O[C@H]3[C@@H](O)[C@@H](O)[C@@H](NC(=N)N)[C@@H](O)[C@@H]3NC(=N)N)O[C@@H](C)[C@@]2(O)C=O)O[C@@H](CO)[C@@H](O)[C@@H]1O.CN[C@H]1[C@@H](O[C@H]2[C@@H](O[C@H]3[C@@H](O)[C@@H](O)[C@@H](NC(=N)N)[C@@H](O)[C@@H]3NC(=N)N)O[C@@H](C)[C@@]2(O)C=O)O[C@@H](CO)[C@@H](O)[C@@H]1O.O=S(=O)(O)O.O=S(=O)(O)O.O=S(=O)(O)O`, for which the growth inhibition call is “inactive”.
Regarding `Cc1noc(C)c1NC(=O)Nc1ccc2c(c1)C(=O)N([C@H](C)CO)C[C@@H](C)[C@H](CN(C)S(=O)(=O)c1ccc(Cl)cc1)OCCCC[C@@H](C)O2`, the growth inhibition call was “inactive”.
The same measure for `Cc1ccc(S(=O)(=O)N(C)C[C@H]2Oc3ccc(NC(=O)Nc4cccc5ccccc45)cc3C(=O)N([C@@H](C)CO)C[C@@H]2C)cc1`: “inactive”; for `CC1=C(C(=O)O)N2C(=O)[C@@H](NC(=O)[C@@H](N)c3ccc(O)cc3)[C@H]2SC1`: “inactive”.
Turning to `COc1ccc2c3c([nH]c2c1)[C@@H](CO)N(Cc1ccc(cc1)Cl)C[C@]13CCN(CCc2ccccc2)CC1`, the growth inhibition call is “active”.
The same measure for `Cc1noc(C)c1NC(=O)Nc1cccc2c1O[C@H](CN(C)C(=O)Nc1ccc(C(F)(F)F)cc1)[C@H](C)CN([C@H](C)CO)C2=O`: “inactive”.
`C[C@@H]1CCCCO[C@H](CN(C)Cc2ccc(C(F)(F)F)cc2)[C@H](C)CN([C@@H](C)CO)C(=O)c2cc(N(C)C)ccc2O1`: the growth inhibition call is “inactive”.
With `Cc1cccnc1[C@H](c1ccc(F)cc1)N(C)C(=O)C1CCN(CCn2cnc3c2c(=O)n(C)c(=O)n3C)CC1`, the growth inhibition call was “inactive”.
Turning to `COc1ccc(S(=O)(=O)N[C@H]2CC[C@H](CCNC(=O)CN3CCOCC3)O[C@@H]2CO)cc1`, the growth inhibition call was “inactive”.
As to `C[C@@H]1CN([C@H](C)CO)C(=O)c2cccc(NS(C)(=O)=O)c2O[C@H]1CN(C)Cc1ccc(C(=O)O)cc1`, the growth inhibition call was “inactive”.
On to `CN(C(=O)CN(CCO)CC(=O)N(C)C(C)(C)Cc1ccccc1)C(C)(C)Cc1ccccc1`, for which the growth inhibition call was “active”.
The same measure for `C[C@H]1CN([C@@H](C)CO)C(=O)CCCn2cc(nn2)CO[C@H]1CN(C)S(=O)(=O)c1ccc(C#N)cc1`: “inactive”; for `CC[C@@H](C)CCCCC(=O)N[C@@H](CCN)C(=O)N[C@H](C(=O)N[C@@H](CCN)C(=O)N[C@H]1CCNC(=O)[C@H]([C@@H](C)O)NC(=O)[C@H](CCN)NC(=O)[C@H](CCN)NC(=O)[C@H](CC(C)C)NC(=O)[C@@H](Cc2ccccc2)NC(=O)[C@@H](CCN)NC1=O)[C@@H](C)O`: “inactive”.
For the compound `C[C@@H]1CCCCO[C@@H](CN(C)Cc2ccc(Cl)c(Cl)c2)[C@@H](C)CN([C@H](C)CO)C(=O)c2cc(NC(=O)C3CCCCC3)ccc2O1`, the growth inhibition call is “inactive”.
In the case of `CC(=O)O[C@H]1C[C@@]2(C)[C@@H](C[C@@H](O)[C@@H]3[C@@]4(C)CC[C@@H](O)[C@@H](C)[C@@H]4CC[C@@]32C)/C1=C(/CCC=C(C)C)C(=O)O`, the growth inhibition call is “active”.
Regarding `CCCCC[C@@H](O)C[C@@H](O)CC(=O)O[C@@H](CCCCC)C[C@@H](O)CC(=O)OC[C@@H](O)[C@@H](O)[C@@H](O)[C@@H](O)CO`, the growth inhibition call is “inactive”.
`COc1ccccc1CNC(=O)C[C@@H]1CC[C@H]2[C@@H](COC[C@H](O)CN2C(=O)Nc2ccc(Cl)cc2)O1`: the growth inhibition call was “inactive”.
